Where “and” joins values, the source holds several entries; their conditions need not be identical. Identical values can stand only once. Inconclusive results are not listed. A call without a number means that no potency is given here. Where a structure was tested more than once in an assay, its records may differ in their call. Calls of active or inactive are those of the source. Unless noted, calls come from the whole dose curve.
Assays:
[1] = Nuclear factor erythroid 2-related factor 2/antioxidant responsive element (Nrf2/ARE) small molecule agonists: qHTS cell viability counter screen in human keratinocytes (AID 1919968; active = well fitted curve in the direction sought with a large enough effect in the repeat runs; an effect the other way counts as inactive or inconclusive; note: nearly all actives have a fitted effect of over 55% in size; note: potency is the fitted concentration of half-maximal effect)
How it was run: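 Stably transfected HaCaT (KeratinoSens), 1,500/well. Test agents in DMSO were applied for 23 h, 37 C/5% CO2. CellTiter-Fluor was incubated 1 h before the fluorescence read.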

[2] = target: KiSS-1 receptor (Homo sapiens) (UniProt Q969F8); assay: Human kisspeptin (KISS1R) small molecule agonists, calcium flux assay in KISS1R-HEK293 cells (AID 1920064; active = well fitted curve in the direction sought with a large enough effect in the repeat runs; an effect the other way counts as inactive or inconclusive)
How it was run: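 After overnight (18 h) culture at 37 C/5% CO2, human KISS1R-HEK293 cells received calcium dye for 1 h, then test compound; emission at 540 nm (excitation 480 nm) was tracked for 3 min.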

[3] = G protein-coupled receptor (GPCR) small molecule agonists, calcium flux assay: HEK293 wild type cell line counter screen (AID 1920065)
How it was run: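 Following 18 h incubation at 37 C/5% CO2, plates got calcium dye for 1 h; compounds, ATP or DMSO were then pinned in and fluorescence followed kinetically (480/540 nm).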

[4] = p53 small molecule agonists, cell-based qHTS assay with human liver microsomes (AID 1963577);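 note: p53 response element beta-lactamase reporter cells with liver microsomes plus NADPH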
How it was run: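 16 h, 37 C exposure of p53RE-bla cells to compounds with human liver microsomes and NADPH (0.5 mg/mL final each); detection via LiveBLAzer mixture, 2 h dark at room temperature.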

[5] = p53 small molecule agonists, cell-based qHTS assay with human liver microsomes: qHTS cell viability counter screen (AID 1963579); note: nearly all actives have a fitted effect of over 45% in size; note: potency is the fitted concentration of half-maximal effect
How it was run: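 In this multiplexed counter screen, the reporter plates were subsequently treated with CellTiter-Glo so that cell viability, reflected by luminescence, could be recorded for p53RE-bla cells dosed 16 h with compounds under microsomal activation (HLM and NADPH).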

[6] = p53 small molecule agonists, cell-based qHTS assay with rat liver microsomes: qHTS cell viability counter screen (AID 1963580); note: nearly all actives have a fitted effect of over 45% in size; note: potency is the fitted concentration of half-maximal effect
How it was run: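 Cytotoxicity counter screen: intracellular ATP read by CellTiter-Glo luminescence in the p53 reporter wells. HCT-116 p53RE-bla cells were treated for 16 h at 37 C alongside rat liver microsomes and NADPH, each 0.5 mg/mL final.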

[7] = p53 small molecule agonists, cell-based qHTS assay: qHTS cell viability counter screen (AID 1963581); note: nearly all actives have a fitted effect of over 45% in size
How it was run: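 qHTS counter screen: 16 h compound exposure at 37 C of p53RE-bla HCT-116 cells (4,000 per well, seeded 5 h prior), cell viability by ATP luminescence.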

[8] = target: 5-hydroxytryptamine receptor 2A (Homo sapiens) (UniProt P28223); assay: 5-hydroxytryptamine receptor 2A (HTR2A) small molecule antagonists, cell-based qHTS assay (AID 1963586); note: nearly all actives have a fitted effect of over 45% in size; note: potency is the fitted concentration of half-maximal effect
How it was run: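 CHO cells stably expressing human HTR2A were plated for 18 h at 37 C, then loaded with calcium dye for 1 h. Compounds were preincubated 5 min at room temperature before DOI (4 nM solution) was added. Kinetic fluorescence was read for 3 min.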

[9] = target: 5-hydroxytryptamine receptor 2A (Homo sapiens) (UniProt P28223); assay: 5-hydroxytryptamine receptor 2A (HTR2A) small molecule agonists, cell-based qHTS assay (AID 1963587); note: nearly all actives have a fitted effect of over 30% in size; note: potency is the fitted concentration of half-maximal effect
How it was run: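 Kinetic calcium-flux fluorescence (2 min, 1 sec intervals) after compound addition in agonist mode. HTR2A-CHO cells were cultured 18 h, then dye-loaded 1 h at 37 C.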

[10] = target: Muscarinic acetylcholine receptor M1 (Homo sapiens) (UniProt P11229); assay: Cholinergic receptor muscarinic 1 (CHRM1) small molecule antagonists, cell-based qHTS assay (AID 1963588); note: nearly all actives have a fitted effect of over 40% in size; note: potency is the fitted concentration of half-maximal effect
How it was run: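 Compounds were tested at 15 concentrations in three independent runs. Dye-loaded CHRM1-CHO cells were exposed 5 min at room temperature before stimulation by acetylcholine added at 50nM. Intracellular calcium was read kinetically on FDSS for 3 min.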

[11] = target: Muscarinic acetylcholine receptor M1 (Homo sapiens) (UniProt P11229); assay: Cholinergic receptor muscarinic 1 (CHRM1) small molecule agonists, cell-based qHTS assay (AID 1963589); note: nearly all actives have a fitted effect of over 35% in size; note: potency is the fitted concentration of half-maximal effect
How it was run: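 Kinetic fluorescence (1 s intervals) of calcium-sensitive dye in human M1 CHO cells after compound addition; cells pre-incubated 18 h at 37 C/5% CO2 and dye-loaded 1 h.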

[12] = cAMP Responsive Elements (CRE) small molecule agonists, cell-based qHTS assay (AID 1963590)
How it was run: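 Test agents in DMSO were incubated 3 h at 37 C/5% CO2 with CRE-bla HEK 293T cells seeded 18 h earlier; LiveBLAzer B/G FRET substrate was added and read after 2 h at room temperature.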

[13] = cAMP Responsive Elements (CRE) small molecule antagonists, cell-based qHTS assay (AID 1963591; active = well fitted inhibition curve with a large enough effect in the signal ratio in the repeat runs, not every such curve was filed as active; the % refers to the signal ratio)
How it was run: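 Reporter line CRE-bla HEK 293T in dialyzed-FBS DMEM; cells preincubated 18 h, treated 3 h with compound plus NKH477 (0.25 uM final); LiveBLAzer FRET, 2 h RT.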

[14] = p53 small molecule agonists, cell-based qHTS assay with rat liver microsomes (AID 1963578)
How it was run: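 With rat liver microsomes and NADPH present (0.5 mg/mL final each), p53RE-bla cells are treated with compound for 16 h at 37 C. LiveBLAzer detection mixture is then applied for 2 h at room temperature in the dark.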

[15] = p53 small molecule agonists, cell-based qHTS assay (AID 1963582; active = well fitted activation curve with a large enough effect in the signal ratio in the repeat runs, not every such curve was filed as active; the % refers to the signal ratio; note: potency is the fitted concentration of half-maximal effect)
How it was run: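 Measured: fluorescence from cleaved LiveBLAzer substrate. System: p53RE-bla cells, 16 h compound treatment at 37 C, 2 h substrate step at room temperature.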

[16] = target: Beta-2 adrenergic receptor (Homo sapiens) (UniProt P07550); assay: Adrenergic beta2 receptor (ADRB2) small molecule antagonists, cell-based qHTS assay (AID 1963592); note: nearly all actives have a fitted effect of over 50% in size; note: potency is the fitted concentration of half-maximal effect
How it was run: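 Assay format: CHO-ADRB2 cells, 18-20hr seeding at 37C/5% CO2, then compound plus 1nM isoproterenol agonist mix for 0.5hr RT. Homogeneous time-resolved fluorescence cAMP detection after 1hr, expressed as 665/615 nm ratio.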

[17] = target: Beta-2 adrenergic receptor (Homo sapiens) (UniProt P07550); assay: Adrenergic beta2 receptor (ADRB2) small molecule agonists, cell-based qHTS assay (AID 1963593);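 note: CHO cells stably overexpressing human ADRB2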
How it was run: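 CHO cells stably over-expressing ADRB2 were plated overnight at 37C, then dosed with compounds plus a stimulation mix containing 100uM IBMX and 25uM Ro-20-1724 for 0.5hr at room temperature. cAMP was measured by HTRF competition, 1hr.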

[18] = target: D(2) dopamine receptor (Homo sapiens) (UniProt P14416); assay: Dopamine D2 receptor (DRD2) small molecule agonists, cell-based qHTS assay (AID 1963594); note: nearly all actives have a fitted effect of over 35% in size
How it was run: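 cAMP accumulation in DRD2-HEK293 cells measured by HTRF after 1 h detection; compounds added 10 min before NKH477 (200nM […]) forskolin-analogue stimulation, 30 min at room temperature, with Ro20-1724 present at 0.1 mM final.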

[19] = target: D(2) dopamine receptor (Homo sapiens) (UniProt P14416); assay: Dopamine D2 receptor (DRD2) small molecule antagonists, cell-based qHTS assay (AID 1963595; active = well fitted inhibition curve with a large enough effect in the signal ratio in the repeat runs, with a control signal flat; the % refers to the signal ratio)
How it was run: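 DRD2-HEK293; 0.1 mM Ro20-1724; cpd 10 min RT; NKH477 200 nM + quinpirole 12 nM, 30 min RT; HTRF cAMP (cAMP-d2/anti-cAMP cryptate), 665/620 nm ratio after 1 h.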

[20] = target: Gonadotropin-releasing hormone receptor (Homo sapiens) (UniProt P30968); assay: Human gonadotropin-releasing hormone receptor (GnRHR) small molecule agonists, calcium flux assay in GnRHR-HEK293 cells (AID 1920063); note: nearly all actives have a fitted effect of over 35% in size
How it was run: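 Stable human GnRHR HEK293 line. 18 h plating, then calcium dye for 1 h at 37 C. Agonist-mode compound addition from DMSO stocks; fluorescence monitored 3 min.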

Chain of Gonadotropin-releasing hormone receptor (Homo sapiens) (P30968 whole entry, looked up): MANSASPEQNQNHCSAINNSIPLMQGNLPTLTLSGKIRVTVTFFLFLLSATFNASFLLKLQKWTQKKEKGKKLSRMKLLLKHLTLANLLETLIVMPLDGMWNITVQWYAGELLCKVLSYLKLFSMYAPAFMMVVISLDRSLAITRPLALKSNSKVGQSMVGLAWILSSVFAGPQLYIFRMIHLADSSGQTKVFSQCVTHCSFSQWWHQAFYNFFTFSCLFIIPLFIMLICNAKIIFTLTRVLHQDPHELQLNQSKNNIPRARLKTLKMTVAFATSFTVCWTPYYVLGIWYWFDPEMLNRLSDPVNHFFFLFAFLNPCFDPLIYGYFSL
Chain of 5-hydroxytryptamine receptor 2A (Homo sapiens) (P28223 whole entry, looked up): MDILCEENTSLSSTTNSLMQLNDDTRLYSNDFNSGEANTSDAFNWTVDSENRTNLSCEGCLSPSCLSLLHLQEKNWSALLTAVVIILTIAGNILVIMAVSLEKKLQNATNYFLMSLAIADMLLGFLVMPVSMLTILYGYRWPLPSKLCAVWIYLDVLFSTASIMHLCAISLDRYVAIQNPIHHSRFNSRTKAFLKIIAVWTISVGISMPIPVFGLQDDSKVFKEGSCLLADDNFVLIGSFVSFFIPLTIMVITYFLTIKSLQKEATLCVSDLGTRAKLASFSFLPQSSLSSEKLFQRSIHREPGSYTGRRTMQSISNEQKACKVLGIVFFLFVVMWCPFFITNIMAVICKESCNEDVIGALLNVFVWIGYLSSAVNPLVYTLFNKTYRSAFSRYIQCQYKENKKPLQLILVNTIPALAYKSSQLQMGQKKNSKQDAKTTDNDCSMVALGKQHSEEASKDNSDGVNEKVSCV
Chain of KiSS-1 receptor (Homo sapiens) (Q969F8 whole entry, looked up): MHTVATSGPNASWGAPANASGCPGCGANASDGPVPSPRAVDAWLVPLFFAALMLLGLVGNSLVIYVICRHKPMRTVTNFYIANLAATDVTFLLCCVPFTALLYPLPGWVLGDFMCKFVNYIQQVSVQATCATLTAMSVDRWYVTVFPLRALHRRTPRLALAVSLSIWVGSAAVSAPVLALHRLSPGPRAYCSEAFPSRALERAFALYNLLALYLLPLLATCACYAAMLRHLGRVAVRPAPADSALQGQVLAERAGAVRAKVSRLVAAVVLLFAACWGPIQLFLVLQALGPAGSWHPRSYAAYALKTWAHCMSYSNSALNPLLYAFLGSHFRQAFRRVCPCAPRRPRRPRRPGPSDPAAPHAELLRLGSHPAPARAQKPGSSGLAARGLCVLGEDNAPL
Chain of Beta-2 adrenergic receptor (Homo sapiens) (P07550 whole entry, looked up): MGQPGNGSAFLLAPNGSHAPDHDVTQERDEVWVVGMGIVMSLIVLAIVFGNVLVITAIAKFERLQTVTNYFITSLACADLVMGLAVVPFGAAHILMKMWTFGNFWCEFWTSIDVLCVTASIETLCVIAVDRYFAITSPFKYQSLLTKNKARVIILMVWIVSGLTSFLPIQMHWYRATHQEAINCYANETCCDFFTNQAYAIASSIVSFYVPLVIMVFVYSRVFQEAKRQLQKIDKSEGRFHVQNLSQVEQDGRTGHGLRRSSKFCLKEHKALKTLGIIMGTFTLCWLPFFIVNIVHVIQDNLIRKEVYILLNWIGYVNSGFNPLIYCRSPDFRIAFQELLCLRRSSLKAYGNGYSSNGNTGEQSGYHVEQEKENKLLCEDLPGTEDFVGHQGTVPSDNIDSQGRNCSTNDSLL
Chain of D(2) dopamine receptor (Homo sapiens) (P14416 whole entry, looked up): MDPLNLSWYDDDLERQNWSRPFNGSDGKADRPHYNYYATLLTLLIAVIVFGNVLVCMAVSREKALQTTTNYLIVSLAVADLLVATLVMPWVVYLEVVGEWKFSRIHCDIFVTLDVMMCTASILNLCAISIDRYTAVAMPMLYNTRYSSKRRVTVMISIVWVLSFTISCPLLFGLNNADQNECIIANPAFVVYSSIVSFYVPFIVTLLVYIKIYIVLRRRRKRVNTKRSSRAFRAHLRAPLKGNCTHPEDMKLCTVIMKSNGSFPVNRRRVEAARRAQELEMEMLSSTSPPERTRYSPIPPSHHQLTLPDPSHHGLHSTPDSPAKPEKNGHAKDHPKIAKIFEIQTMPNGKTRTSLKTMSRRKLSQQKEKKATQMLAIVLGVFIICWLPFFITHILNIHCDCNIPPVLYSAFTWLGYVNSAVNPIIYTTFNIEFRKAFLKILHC
Chain of Muscarinic acetylcholine receptor M1 (Homo sapiens) (P11229 whole entry, looked up): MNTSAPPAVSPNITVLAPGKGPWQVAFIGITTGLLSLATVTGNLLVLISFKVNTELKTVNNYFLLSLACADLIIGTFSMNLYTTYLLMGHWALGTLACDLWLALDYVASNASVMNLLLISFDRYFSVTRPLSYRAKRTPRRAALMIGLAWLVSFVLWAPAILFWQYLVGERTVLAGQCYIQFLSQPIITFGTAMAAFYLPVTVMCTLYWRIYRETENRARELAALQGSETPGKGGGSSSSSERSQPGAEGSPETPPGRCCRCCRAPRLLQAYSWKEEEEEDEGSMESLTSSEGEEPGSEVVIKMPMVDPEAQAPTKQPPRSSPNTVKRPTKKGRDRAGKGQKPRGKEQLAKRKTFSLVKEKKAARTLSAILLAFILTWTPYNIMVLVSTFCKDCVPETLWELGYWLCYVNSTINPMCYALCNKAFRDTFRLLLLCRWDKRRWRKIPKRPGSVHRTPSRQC

SMILES	Potency [1]	Potency [2]	Potency [3]	Potency [4]	Potency [5]	Potency [6]	Potency [7]	Potency [8]	Potency [9]	Potency [10]	Potency [11]	Potency [12]	Potency [13]	Potency [14]	Potency [15]	Potency [16]	Potency [17]	Potency [18]	Potency [19]	Potency [20]
O=C1C(Cl)=C(Cl)C(=O)C(Cl)=C1Cl	27.2 µM (active) and 27.3 µM (active)	inactive	inactive	inactive	40.8 µM (active)	inactive and 40.8 µM (active)	inactive	inactive	inactive	inactive	inactive	inactive	inactive	–	–	–	–	–	–	–
COP(=O)(OC)OC	inactive	–	inactive	–	inactive	inactive	inactive	inactive	55.4 µM (active) and inactive	inactive	49.4 µM (active) and inactive	–	inactive	inactive	inactive	inactive	inactive	inactive	inactive	–
Cc1ccc(N)c(C)c1	inactive	inactive	inactive	–	inactive	inactive	inactive	inactive	inactive	inactive	inactive	inactive	inactive	–	–	inactive	–	inactive	inactive	–
c1ccc(C2CO2)cc1 (configuration not stated)	inactive	inactive	inactive	inactive	inactive	inactive	inactive	4.8 nM (active) and inactive	inactive	inactive	inactive	inactive	inactive	inactive	inactive	inactive	inactive	inactive	inactive	inactive
CCCCCC[n+]1ccccc1	inactive	inactive	inactive	–	11.6 µM (active) and 9.19 µM (active) and inactive	inactive	inactive	–	–	–	–	inactive	inactive	–	–	inactive	inactive	inactive	–	–
CC(C)CCON=O	inactive	inactive	inactive	inactive	inactive	inactive	inactive	inactive	inactive	inactive	inactive	inactive	inactive	inactive	inactive	inactive	–	inactive	inactive	inactive
CC(C)(C)C(=O)C(Cl)Cl	inactive	–	inactive	inactive	inactive	inactive	–	inactive	inactive	–	inactive	inactive	inactive	inactive	inactive	inactive	–	inactive	inactive	–
CC(c1ccc(O)cc1)c1ccc(O)cc1	inactive	inactive	inactive	inactive	inactive	inactive	inactive	inactive	inactive	15.7 µM (active) and inactive	inactive	inactive	inactive	inactive	38.2 µM (active)	inactive	–	inactive	inactive	inactive
CCBr	inactive	–	inactive	inactive	inactive	inactive	inactive	inactive	inactive	–	inactive	inactive	inactive	inactive	inactive	inactive	inactive	inactive	inactive	–
CCCCCCCCn1cc[n+](C)c1	inactive	inactive	inactive	inactive	inactive	inactive	inactive	inactive	inactive	9.41 µM (active) and 3.78 µM (active) and inactive	inactive	inactive	inactive	inactive	inactive	inactive	–	inactive	inactive	inactive
Cc1coc2c1CCC(C)C2 (configuration not stated)	inactive	inactive	inactive	inactive	inactive	inactive	inactive	inactive	inactive	inactive	inactive	–	inactive	inactive	–	inactive	–	inactive	inactive	inactive
O=[N+]([O-])c1ccc([As](=O)(O)O)cc1	inactive	inactive	inactive	inactive	–	inactive	inactive	inactive	inactive	inactive	inactive	inactive	inactive	inactive	inactive	inactive	inactive	inactive	inactive	inactive
c1cc2c(c(N3CCNCC3)c1)OCCO2	inactive	inactive	inactive	inactive	inactive	–	inactive	729 nM (active)	60.1 nM (active)	inactive	inactive	inactive	inactive	–	–	15 µM (active)	–	inactive	inactive	inactive
Nc1ccccc1C(=O)OCC(O)CO (configuration not stated)	inactive	inactive	inactive	inactive	inactive	inactive	–	inactive	inactive	inactive	inactive	inactive	inactive	inactive	inactive	inactive	inactive	inactive	–	inactive
Cc1cc(O)ccc1Cl	inactive	inactive	inactive	inactive	inactive	inactive	inactive	–	inactive	inactive	–	inactive	inactive	inactive	inactive	inactive	inactive	inactive	inactive	inactive
